Shiga inhibitor: Shiga toxin inhibition; actives 9.2% (n = 290,000); Vero cells, Shiga toxin protein synthesis inhibition reporter; AID 2315; inhibition, % at 38.7 µM; in the data active means inhibition mostly above about 28%, no sharp cut-off; inactive means mostly below about 43%; further: 0% is about no effect
Pf growth 96h: inhibits malaria parasite growth, 96 h; P. falciparum luciferase reporter growth, 96 h; Potency, µM (series often up to 28.7 µM), for the others: top-dose activity change, negative = inhibition, usual class: inhibitors; actives 6.9% (n = 320,000); AID 504834; further: potency means the concentration at half of the fitted maximal effect; on the % scale 0 is the no-effect control and ±100 the full control effect
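96 h incubation, 37 C, 5% CO2, of luciferase-reporter P. falciparum-infected RBCs (2% hematocrit, 0.05% parasitemia final) with test compounds; endpoint luminescence.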
CHX counter: counter-screen for Shiga toxin inhibitors: cycloheximide protein synthesis inhibition | cell reporter, cycloheximide protein synthesis inhibition counterscreen | max response, % | actives 12% (n = 300,000) | AID 2314; in the data active means max response mostly above about 13%, no sharp cut-off; inactive means mostly below about 14%; further: read at 38.3 µM for the half of the compounds with a filed dose; 0% is about no effect
LASV entry inh: blocks Lassa virus binding to or entry into cells | AID 540256 | Potency, µM (highest dose often 37.9 µM), without a hit: at the highest dose activity change, negative = inhibition, hits mostly inhibitors | Lassa virus pseudotype entry inhibition, cell reporter | actives 1.2% (n = 300,000); calls by dose curve; tested in HEK293 cells; further: potency means the concentration at half of the fitted maximal effect; on the % scale 0 is the no-effect control and ±100 the full control effect; nearly all actives have a fitted effect of over 50% in size
Pf growth 48h: P. falciparum growth inhibition at 48 hours (one generation); P. falciparum luciferase growth in erythrocytes, 48 h; Potency, µM (series often up to 28.7 µM), without a hit: top-dose activity change, negative = inhibition, actives largely listed as inhibitors; actives 5.9% (n = 310,000); AID 504832; further: potency means the concentration at half of the fitted maximal effect; on the % scale 0 is the no-effect control and ±100 the full control effect
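Parasite viability was followed by luminescence of a genomically integrated firefly luciferase. Cultures held 0.1% parasitemia at 2% hematocrit (final), incubated under 5% CO2 at 37 C.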
MARV entry inh: inhibitors of Marburg virus binding or cell entry; Potency, µM (top dose mostly 37.8 µM), inactives show at the highest dose activity change, negative = inhibition, most hits filed as inhibitors; actives 1.8% (n = 300,000); Marburg virus pseudotyped entry inhibition, cell reporter; AID 540276; calls by dose curve; tested in HEK293 cells; further: potency means the concentration at half of the fitted maximal effect; on the % scale 0 is the no-effect control and ±100 the full control effect
Active calls of the source: *; i = inactive; ? = inconclusive; . = no result given; ! = a repeat was not active; [ ] = dose if it differs, or a comment. Most compounds without a hit are left out; they make up all but 19% or so of the library. Unless noted, the call rests on the fitted dose curve; in most records, active means well fitted inhibition curve with a large enough effect; inconclusive means small, poorly fitted or top-dose-only effect, or another doubt; inactive means no such curve, though single readings can be large or run the other way.

SMILES	Shiga inhibitor	Pf growth 96h	CHX counter	LASV entry inh	Pf growth 48h	MARV entry inh
COc1cc(Cl)ccc1NC(=O)COc1ccccc1C(=O)N1CCN(c2ccc(O)cc2)CC1	29	?	-4	-25%	5.9µM*	?
CC(C)(C)C1CCc2c(sc(NC(=O)C3CC=CCC3C(=O)O)c2C#N)C1 (stereo not drawn)	13	?	-3	16%	?	?
CCC1(CC)NC(=O)N(CC(=O)Nc2sc3c(c2C(N)=O)CCC3)C1=O	-14	-16%	-6	29%	-26%	?
O=C1CC(N2CCC(O)(c3ccc(Cl)cc3)CC2)C(=O)N1Cc1ccc(N2CCCC2=O)cc1 (stereo not drawn)	-12	.	8	1%	9.3µM*	1%
COc1cccc(N(C(=O)Cn2nnc(-c3ccc(C)cc3)n2)C(C(=O)NC(C)(C)C)c2c[nH]c3ccccc23)c1 (stereo not drawn)	-7	2.3µM*	-1	?	12µM*	?
O=C(Nc1nnc(SCc2ccc(F)cc2)s1)C1Cc2ccccc2CN1C(=O)c1ccco1 (stereo not drawn)	4	-8%	9	11%	-21%	?
C#CC[N+](CC)(CC)CC#Cc1ccccc1	-3	?	8	2%	?	9%
COc1ccc(-c2nc3n(c2C)CCC3)cc1	71*	128%	27*	-2%	60%	?
Cc1ccc(NC2CCCN(C(=O)c3cccs3)C2)cc1C (stereo not drawn)	30	8%	9	.	7%	.
O=C(Nc1ccc(Cl)cc1Cl)c1ccc2ncsc2c1	78*	120%	41*	.	101%	.
CCC(C)NC(=O)c1ccc2c(=O)n3c(nc2c1)CCCCC3 (stereo not drawn)	.	.	.	12%[46.1 µM]	.	22%[46.1 µM]
COc1ccc(/C=C/C(=O)NC2CCCCCCC2)cc1S(=O)(=O)N1CCOCC1	70*	5.9µM*	37*	2%	?	?
Cc1cc(NS(=O)(=O)c2ccc(NC(=O)/C=C/c3ccc(Br)cc3)cc2)no1	-6	-32%	-2	13%	-3%	9%
Cc1cc(C)n(-c2ccc(C(=O)Nc3nc4ccccc4s3)cc2)n1	26	280%	20*	?	126%	-7%
CC(=O)c1ccc(Nc2ccc(-c3ccccc3F)nn2)cc1	92	5%	43*	?	i	?
CC(C)[C@H](NC(=O)Nc1cccc(Br)c1)C(=O)O	-5	34%	7	5%	-12%	-12%
O=C(CSc1nnc(NC(=O)c2ccccc2F)s1)NCc1ccc(F)cc1	107*	47%	41*	-15%[46.1 µM]	71%	?
COc1ccc(NC(=O)CC2C(=O)N(c3cccc(OC)c3)C(=O)N2Cc2ccco2)cc1 (stereo not drawn)	-1	9.3µM*	5	.	-4%	.
Cc1nc(C(F)(F)F)c(C(=O)N/N=C(\N)c2ccccn2)s1	12	?	8	?	?	?
COc1cc2c(C(=O)Nc3ccc(C)cc3Br)cn(C)c(=O)c2cc1OC	.	.	.	4%[46.1 µM]	.	19%[46.1 µM]
COc1cccc(CN2CCN(C(=O)CCc3nnc(C4CCCCC4)o3)CC2=O)c1	18	?	7	.	?	.
CCC(C)(C)n1nnnc1C(c1cc2cc(OC)ccc2[nH]c1=O)N1CCc2ccccc21 (stereo not drawn)	-5	3%	-3	?	10µM*	?
O=C(CN1C(=O)c2cccc([N+](=O)[O-])c2C1=O)N1CCN(c2ccc(F)cc2)CC1	22	?	6	.	14%	8%[46.1 µM]
O=C1NC(=O)/C(=C/c2cccc3ccccc23)S1	16	-15%	17*	?	1%	?
CC(/C=C1\SC(=S)N(C(C(=O)O)C(C)C)C1=O)=C\c1ccccc1 (stereo not drawn)	20	i	2	8%[46.1 µM]	-11%	1%[46.1 µM]
SMILES	Shiga inhibitor	Pf growth 96h	CHX counter	LASV entry inh	Pf growth 48h	MARV entry inh
COc1ccc(CCN(C)c2ncnc3sccc23)cc1OC	-12	4%	-2	.	-5%	.
N#C/C(=C1/CCCCCN1)c1nc2ccccc2[nH]1	44*	-9%	122*	?	20%	16%[46.1 µM]
O=C(NN=C1CCCCCCCCCCC1)c1cccnc1	-3	0%	-2	.	0%	.
CCS(=O)(=O)N1Cc2ccccc2CC1C(=O)Nc1ccc(F)cc1 (stereo not drawn)	36*	-1%	24*	.	135%	.
CCCCNC(=O)CNC(=O)c1nn(-c2ccc(OC)c(Cl)c2)c(=O)c2ccccc12	13	30%	-2	.	.	.
CCOC(=O)NCCc1c(C)nc2c(c(C)nn2C(C)(C)C)c1C	-5	0.17µM*	-3	?	.	?
CC1CCC/C(=N/Nc2nc3ccccc3s2)C1 (stereo not drawn)	123*	81%	45*	15%	0%	-10%
CC(OC(=O)c1ncc(Cl)c(Cl)c1Cl)C(=O)NC1CCCCC1C (stereo not drawn)	.	15%	.	-20%	33%	?
CC(=O)Nc1ccc(S(=O)(=O)NCC(=O)OCC(=O)Nc2sccc2C(N)=O)cc1	.	-6%	.	.	-13%	.
OC(COCc1ccccc1)CN1CCN(Cc2ccc3c(c2)OCO3)CC1 (stereo not drawn)	-10	-28%	-3	4%	6%	14%[46.1 µM]
CC(=O)Nc1ccc(NC(=O)CCOc2ccccc2C)cc1	24	29%	-3	-22%[46.1 µM]	8%	22%[46.1 µM]
Cc1ccc(O)c(NC(=O)/C=C/C(=O)O)c1	-7	0%	1	.	?	.
Cc1ccc2nc(-c3ccccn3)cc(C(=O)Nc3ccc(S(=O)(=O)N4CCOCC4)cc3)c2c1	-19	20%	-3	?	13µM*	4%[46.1 µM]
O=C(Nc1ccc(N2CCOCC2)cc1)c1ccc(Cl)c(S(=O)(=O)N2CCCCC2)c1	.	?	.	.	10µM*	.
CCOc1ccc2[nH]cc(C(=O)NCc3ccc(F)cc3)c(=O)c2c1	-2	0%	-1	.	?	.
c1ccc2sc(Sc3ncnc4sccc34)nc2c1	46*	0.74µM*	42*	1%	1.9µM*	?
C/C(=N\NC(=O)c1c(Cl)c(C)nn1C)c1ccc(NC(=O)c2ccncc2)cc1	26	?	12*	0%	?	9%
CCn1c(SCC(=O)Nc2ccc(C)cc2)nnc1-c1ccccn1	14	-1%	1	-13%	-2%	15%[46.1 µM]
COc1ccc(C(CNC(=O)C(C)Oc2ccc(Br)cc2)N2CCCCC2)cc1 (stereo not drawn)	.	?	.	.	13µM*	.
COc1ccc(CCN2CC(C(=O)NCCc3ccccc3)CC2=O)cc1OC (stereo not drawn)	172*	?	36*	7%[46.1 µM]	94%	.
O=C(Nc1cccc(Cl)c1)OC1CCCCc2cccnc21 (stereo not drawn)	-9	-25%	-2	?	3.7µM*	?

Compound activity: PubChem, National Center for Advancing Translational Sciences (NCATS)
